# Source: PubChem BioAssay AID485270 (The Scripps Research Institute Molecular Screening Center, 2010)
# Hit rate of the full screen: of about 330,000 compounds, about 5,800 (1.8%) were called active. The full list was thinned out, with actives kept by preference. Unmarked numbers belong to inactive results. No stated cut-off is given here; in the data, active means inhibition mostly above about 38% (no sharp cut-off); inactive means mostly below about 40%.
# Molecular target: Orexin/Hypocretin receptor type 1 (Homo sapiens) (UniProt O43613)
# Assay: antagonists of human orexin 1 receptor (OX1R) (AID 485270);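 further: 0% = agonist challenge alone and 100% = reference antagonist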
# Conditions: OX1R-expressing cells, FRET antagonist read-out; at 6.6 µM; hits give high values
# Chain of Orexin/Hypocretin receptor type 1 (Homo sapiens) (O43613 whole entry, looked up): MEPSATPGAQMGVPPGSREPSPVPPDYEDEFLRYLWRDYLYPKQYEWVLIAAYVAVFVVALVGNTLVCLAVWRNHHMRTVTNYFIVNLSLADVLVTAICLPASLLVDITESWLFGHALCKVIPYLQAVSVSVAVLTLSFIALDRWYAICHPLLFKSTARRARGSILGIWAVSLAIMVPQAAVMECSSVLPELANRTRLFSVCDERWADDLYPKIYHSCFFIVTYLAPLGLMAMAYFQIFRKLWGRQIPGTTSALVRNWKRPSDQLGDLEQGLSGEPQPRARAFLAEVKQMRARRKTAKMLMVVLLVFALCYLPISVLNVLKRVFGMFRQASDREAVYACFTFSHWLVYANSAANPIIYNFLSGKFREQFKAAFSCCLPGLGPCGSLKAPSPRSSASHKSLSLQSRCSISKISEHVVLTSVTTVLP
row,SMILES,inhibition
1,O=C(Nc1ccc2sc3ccccc3c(=O)c2c1)c1ccccc1Cl,86.1% (active)
2,COc1ccc(CNC(=O)c2cc3c(=O)n4ccccc4nc3n(CC3CCCO3)c2=N)cc1 (stereo unspecified),54.9% (active)
3,CC(C)=CCN1CCN(Cc2cc3ccccc3[nH]2)CC1CCO (stereo unspecified),7.38%
4,Cc1ccsc1C(=O)N/N=C/c1ccc([N+](=O)[O-])cc1,53.6%
5,C=C1c2cccc(OC)c2O[C@H](C(=O)OCC)[C@@H]1CCCCCC,1.8%
6,O=C(O)C1CCCCC1C(=O)N1CCN(S(=O)(=O)c2ccc(F)cc2)CC1 (stereo unspecified),7.06%
7,CCCCNC(=O)CN1C(=O)NC(Cc2ccccc2)(Cc2ccccc2)C1=O,28.3%
8,COCCNc1nc(-c2ccccc2)nc2c1oc1ccccc12,19.4%
9,O=C(COC(=O)c1cccc(Cl)c1)NC(=O)NCc1ccccc1,4.12%
10,Cc1cc(-c2ccc(C)c(S(=O)(=O)NC(C)Cc3ccco3)c2)on1 (stereo unspecified),46% (active)
11,CC1CCN(c2oc(-c3ccccc3F)nc2C#N)CC1,9.88%
12,CN(CCOc1ccc(Br)cc1)CC(=O)Nc1cccc(S(=O)(=O)NC2=NCCC2)c1,18.8%
13,CN[C@H](C(=O)NC[C@H]1O[C@@H](n2cnc3c(N)ncnc32)[C@H](O)[C@@H]1O)[C@@H](C)OCc1ccccc1,5.21%
14,CCC1(CC)Cc2ccccc2-c2nc3ccccc3c(=O)n21,8.19%
15,O=c1ccc2c(-c3ccccc3S(=O)(=O)O)c3ccc(O)c(O)c3oc-2c1O,55.9% (active)
16,COc1ccccc1NC(=O)COC(=O)CNC(=O)C1CCCCC1,5.3%
17,COc1ccc(C(=O)O)cc1S(=O)(=O)NC1CCN(Cc2ccccc2)CC1,2.69%
18,CNC(=O)c1cc2c(ccc3ccccc32)oc1=N,50.1%
19,Cc1ccc(S(=O)(=O)N2CCN(C(=O)CN3C(=O)NC(C)(c4ccc(Cl)cc4)C3=O)CC2)c(C)c1 (stereo unspecified),4.7%

row,SMILES,inhibition
1,C=CCC[C@@H](Cc1ccc(F)cc1)C(=O)OC[C@H](Cc1c[nH]c2ccccc12)NC(=O)[C@@H](CC=C)CC(=O)N(CCO)Cc1ccccc1,7.48%
2,COc1ccc(C(=O)NCCc2ccc(S(N)(=O)=O)cc2)cc1OC,17.6%
3,COc1ccccc1CNC(=O)c1ccc(Cl)c(S(=O)(=O)N2CCCC2)c1,16.6%
4,Cc1oc2c(c1C(=O)N1CCOCC1)C(=O)c1ccccc1C2=O,90.1% (active)
5,Cc1ccc(OCc2cc(C(=O)N(C)CCc3ccccc3)no2)cc1C,27.7%
6,O=C(NCC#CCSc1nnc(-c2cccc3ccccc23)o1)c1cccs1,8.58%
7,Cc1c(Cl)cnc(NC(=O)COC(=O)C2CCCC2)c1Cl,2.82%
8,CCC(CO)Oc1cc(NCc2ccccc2)c2ncn(C3CCCC3)c2c1 (stereo unspecified),12.8%
9,Cc1cc(C(=O)Cn2cnc3cc([N+](=O)[O-])ccc3c2=O)c(C)n1CC1CCCO1 (stereo unspecified),53.2%
10,COc1ccc(/C=N/NC(=O)c2ccc3c(c2)OCCO3)c(OC)c1,22.9%
11,CCCOc1ccc(Cc2c(O)nc(SC)[nH]c2=O)cc1C,11.5%
12,CN1c2ccc(C=O)c3c(C=O)ccc(c23)N(C)C1(C)C,38.9% (active)
13,O=C1COc2ccc(C(=O)COC(=O)CCOc3ccccc3)cc2N1,4.75%
14,Nc1c(-c2ccc(F)cc2)cnc2ncnn12,7.26%
15,O=C(Nc1sc2c(c1-c1nc3ccccc3[nH]1)CCCC2)C1CC1,46.5% (active)
16,Cc1ccc(C(=O)Cn2cc([N+](=O)[O-])nc2C)cc1,16.2%
17,CCN(C(=O)COC(=O)c1ccccc1O)c1cccc2ccccc12,4.23%
18,O=[N+]([O-])c1ccc(N=Cc2c(O)ccc3ccccc23)cc1,26.6%
19,CN(CC(=O)O)C(=O)c1ccccc1,11.7%

row,SMILES,inhibition
1,COc1ccc(CNC(=O)C2CCN(C(=O)c3ccco3)CC2)cc1,14.6%
2,CCCCNc1c(-c2cccc(Sc3ccc(OC)cc3)c2)nc2ccccn12,32.8%
3,COc1ccc2oc(=O)c(C(=O)N3CCCC3)cc2c1,0.49%
4,CN1CCN(/N=C/c2ccc(C#N)cc2)CC1,37.9%
5,C#CCOCCOCCOCCNc1nc(N2CCN(C(=O)[C@H](CCC(=O)O)n3cc(CN)nn3)CC2)nc(N2CCN(C(=O)[C@H](CCC(=O)O)n3cc(CN)nn3)CC2)n1,4.4%
6,Cc1ccc(NC(=O)C2CCCN2S(=O)(=O)c2cccc3cccnc23)c(C)c1 (stereo unspecified),21.6%
7,COc1ccccc1N1CC(C(=O)Nc2ccc(S(=O)(=O)N3CCOCC3)cc2)CC1=O (stereo unspecified),91.1% (active)
8,Cc1nc2nc(SCC(=O)c3ccccc3)[nH]c2cc1Br,9.22%
9,Fc1ccc(-n2c(Cc3ccccc3)nnc2SCc2nc(-c3ccc(Cl)cc3)no2)cc1,35% (active)
10,COc1ccc2sc(-c3ccc(N(C)C)cc3)c(-c3ccc4cc[nH]c4c3)c2c1,9.19%
11,COc1ccc(C(=O)NC2CC(C)(C)Cc3c2cnn3-c2ccccc2C)o1 (stereo unspecified),71.7% (active)
12,COc1ccc(C(=O)COC(=O)c2c(C)noc2C)cc1Cl,3.93%
13,C[C@H](CO)N1C[C@H](C)[C@@H](CN(C)S(=O)(=O)c2ccc(F)cc2)Oc2ccc(NC(=O)CCC(F)(F)F)cc2C1=O,9.27%
14,Cc1ccc(S(=O)(=O)N2[C@@H](c3ccccc3F)C(C(=O)O)=CC[C@H]2c2ccc(Cl)cc2)cc1,64.8% (active)
15,COc1cc(OC)cc(-c2cc3ccc(F)cc3cn2)c1,18.6%
16,O=C(OCC(=O)N1CCCCCC1)c1ccc(Br)c(S(=O)(=O)N2CCOCC2)c1,7.11%
17,COC(=O)N/N=C/c1ccc(/C=N/NC(=O)OC)cc1,48.6%
18,N#CCCN(C(=O)COC(=O)c1ccc(S(=O)(=O)N2CCCCCC2)cc1)c1ccccc1,16.8%
